# Results published in the supplement of paper PMC13380429.
# Test system: Vero E6 infected with SARS-CoV-2
# Assay: morphology score (similarity to uninfected cells); higher = more like uninfected cells
# Conditions: 24 h
row,SMILES,morphology score
1,CC(=O)Nc1ccc(C(=O)O)cc1 [acedoben] (10 µM),0.0304
2,CCO[C@@H](Cc1ccc(OCCn2c(C)ccc2-c2ccc(SC)cc2)cc1)C(=O)O [saroglitazar] (10 µM),0.336
3,C[C@@H](NC(=O)[C@@H](N)Cc1ccc(O)cc1)C(=O)NCC(=O)N(C)[C@@H](Cc1ccccc1)C(=O)N[C@H](CO)CC[S+](C)[O-] (stereo not given in full) (10 µM),0.111
4,Fc1cc(F)c2c(c1)[C@H]1C=CC[C@H]1C(c1cccnc1)N2 (stereo not given in full) [Golgicide A] (0.833333 µM),0.281
5,Cc1c(-c2ccc(O)cc2)n(Cc2ccc(OCCN3CCCCCC3)cc2)c2ccc(O)cc12 [bazedoxifene] (0.833333 µM),0.201
6,N#C/C(=C\c1ccc(O)c(O)c1)C(=O)NCc1ccccc1 (10 µM),0.214
7,CN(C)CCCNC(=O)c1ccc(-c2cc(O)c3ncccc3c2)cc1 (0.833333 µM),-0.00508
8,COc1ccc(Nc2ccn(-c3ccccc3)n2)cc1 (10 µM),0.166
9,C=CCN1CC[C@]23c4c5ccc(O)c4O[C@H]2C(=O)CC[C@@]3(O)[C@H]1C5 (10 µM),-0.209
10,CC(CCc1ccc(O)cc1)NCC(O)c1ccc(O)cc1 (stereo not given) [ractopamine] (10 µM),-0.0659
11,Cn1cc(/C=C2\C(=O)Nc3cccnc32)c2ccccc21 (10 µM),-0.0337
12,CCCCC/C=C\C/C=C\CCCCCCCC(=O)NCCCC(=O)O [GABA-linoleamide] (10 µM),0.105
13,Oc1ccc([C@@H]2Oc3ccc(O)cc3[C@@H]3CCC[C@@H]32)cc1 [erteberel] (10 µM),0.0963
14,O=c1oc2ccccc2c(O)c1Cc1c(O)c2ccccc2oc1=O [dicoumarol] (10 µM),0.0403
15,O=C(O)c1cc(O)c2c(c1)C(=O)c1cccc(O)c1C2=O [rhein] (10 µM),0.272
16,CNCc1ccc(-c2cc(-c3nc(-c4ccc(S(=O)(=O)C(C)C)cc4)cnc3N)on2)cc1 (0.833333 µM),0.565
17,Clc1ccc(C(Cn2ccnc2)OCc2csc3c(Cl)cccc23)c(Cl)c1 (stereo not given) [sertaconazole] (10 µM),0.201
18,CC[C@H](C)[C@H](N)C(=O)O [isoleucine] (10 µM),0.202
19,O=c1ncn2nc(Sc3ccc(F)cc3F)ccc2c1-c1c(Cl)cccc1Cl (10 µM),-0.049
20,O=C(NO)c1ccc(O)c(O)c1 [didox] (10 µM),0.0981

row,SMILES,morphology score
1,Nc1nnc(Sc2ncc([N+](=O)[O-])s2)s1 (0.833333 µM),0.248
2,CCC(=O)N1CCOc2c(cc(-c3ccc(OC)c(OC)c3)cc2OC[C@H]2CCCN(C)C2)C1 (0.833333 µM),-0.0814
3,Cc1ccc(NC(=O)c2cccc(C(C)(C)C#N)c2)cc1Nc1ccc2ncn(C)c(=O)c2c1 (0.833333 µM),-0.0585
4,C[C@]12CC[C@@H]3c4ccc(OC(=O)c5ccccc5)cc4CC[C@H]3[C@@H]1CC[C@@H]2O [estradiol-benzoate] (10 µM),-0.19
5,C[C@H](CS)C(=O)N1CCC[C@H]1C(=O)O [captopril] (10 µM),0.0071
6,C[N@+]1(CC2CC2)CC[C@]23c4c5ccc(O)c4O[C@H]2C(=O)CC[C@@]3(O)[C@H]1C5 [methylnaltrexone] (10 µM),-0.0178
7,CS(=O)(=O)Nc1ccc(-c2coc3cc(OCc4cccc(C(=O)O)c4)ccc3c2=O)cc1 (10 µM),0.0543
8,C[C@](O)(COc1ccc(C#N)cc1)C(=O)Nc1ccc(C#N)c(C(F)(F)F)c1 [ostarine] (10 µM),0.0725
9,CN(C)[C@@H]1CCc2[nH]c3ccc(NC(=O)c4ccc(F)cc4)cc3c2C1 (10 µM),0.438
10,N#C/C(=C\c1ccc(O)c(O)c1)C(=O)NCCCCc1ccccc1 (0.833333 µM),0.167
11,CCCCCCCCCCCCCCCCCCCCCCCCCCCCO [1-octacosanol] (10 µM),0.118
12,Cc1cc(C)c(Nc2ccnc(Nc3ccc(C#N)cc3)n2)c(C)c1 [dapivirine] (0.833333 µM),0.07
13,N#C/C(=C\c1cn(-c2ccccc2)c2ccccc12)C(=O)O (10 µM),-0.0582
14,Cc1ccc([N+](=O)[O-])cc1S(=O)(=O)N(C)/N=C/c1cnc2ccc(Br)cn12 (0.833333 µM),0.0254
15,CN1CCN(c2nc3ccccc3nc2Cl)CC1 (10 µM),0.162
16,Cc1ccc(/N=C/N(C)/C=N/c2ccc(C)cc2C)c(C)c1 [amitraz] (10 µM),0.147
17,N=C(N)NCCC[C@@H](N)C(=O)N[C@@H](CCCNC(=N)N)C(=O)N1CCC[C@H]1C(=O)N1C[C@H](O)C[C@H]1C(=O)NCC(=O)N[C@@H](Cc1cccs1)C(=O)N[C@@H](CO)C(=O)N1Cc2ccccc2C[C@@H]1C(=O)N1[C@H](C(=O)N[C@@H](CCCNC(=N)N)C(=O)O)C[C@@H]2CCCC[C@@H]21 [icatibant-acetate] (10 µM),0.105
18,N#C/C(=C\c1ccc(O)c(O)c1)C(N)=O [tyrphostin-AG-99] (10 µM),0.0858
19,Cc1ccccc1-n1c(CF)nc2ccc(N)cc2c1=O [afloqualone] (10 µM),0.166
20,CC(C)n1nccc1-c1ncccc1COc1cccc(O)c1C=O [voxelotor] (10 µM),0.188
